Source: PubChem BioAssay
TDP1 cell noCPT: qHTS for Inhibitors of human tyrosyl-DNA phosphodiesterase 1 (TDP1): qHTS in cells in absence of CPT | DT40 Tdp1-/- hTDP1 cells, no CPT, ATP luminescence, 48 h | Potency, µM (top dose mostly 46.2 µM), for inactives: at the top dose activity change, negative = growth inhibition, actives largely listed as inhibitors | 420,000 compounds, 15% hits | AID 686978, 2013; also: potency is read from the fitted curve at half-maximal effect; % is scaled to controls: 0 for no effect and ±100 for the full control effect; nearly all actives have a fitted effect of over 55% in size
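Luminescent ATP content (CellTiter-Glo) served as the growth readout. Knockout chicken DT40 cells expressing human TDP1 were exposed to compounds without camptothecin for a minimum 48 hr at 37 °C.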
DT40 TDP1 CPT: growth inhibition of DT40 Tdp1-/-;hTDP1 cells with camptothecin (screen for TDP1 inhibitors); Potency, µM (highest dose often 46.2 µM), for inactives: at the highest dose activity change, negative = growth inhibition, most hits filed as inhibitors; 420,000 compounds, 12% hits; chicken DT40 Tdp1-/-;hTDP1 cells + 20 nM CPT, ATP luminescence, 48 h; also: potency is read from the fitted curve at half-maximal effect; % is scaled to controls: 0 for no effect and ±100 for the full control effect; nearly all actives have a fitted effect of over 55% in size
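Chicken DT40 Tdp1-/- cells complemented with human TDP1, 400 cells/well, exposed to compounds plus 20 nM camptothecin for at least 48 h at 37 C; viability read as ATP content by CellTiter-Glo luminescence.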
TGFb inhibitor: inhibitors of TGF-b signaling | HepG2 CAGA-GFP TGF-b/SMAD3 reporter, GFP fluorescence, 18 h; TGF-beta stimulated, 500 pg/mL final | Potency, µM (top dose mostly 46.1 µM), without a hit: top-dose activity, negative = inhibition, usual class: inhibitors | 410,000 compounds, 1.2% hits | AID 588855; also: potency is read from the fitted curve at half-maximal effect; % is scaled to controls: 0 for no effect and ±100 for the full control effect; nearly all actives have a fitted effect of over 65% in size
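Inhibition was scored as loss of TGF-beta-induced (500 pg/mL final, 18 hours, 37 degrees C) GFP in HEPG2 cells carrying a CAGA-GFP reporter, in DMEM with 1% FBS. Well GFP was summed per cell; Activity was normalised to unstimulated and stimulated DMSO wells, then concentration-response fitting.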
HepG2 viability: counter-screen for TGF-b inhibitors: cytotoxicity in HepG2 cells | AID 588856 | 410,000 compounds, 0.76% hits | Potency, µM (top dose mostly 46.1 µM), inactives show at the top dose activity change, negative = cytotoxicity, most hits filed as cytotoxic | HepG2 CAGA-GFP viability, ATP luminescence, 18 h; also: potency is read from the fitted curve at half-maximal effect
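HepG2 CAGA-GFP cells (1000/well, DMEM with 1% FBS) received compound, then TGF-beta at 500 pg/mL final, and were incubated 18 hours at 37 degrees C. Viability was read by CellTiter-Glo luminescence. Media-only wells were set as complete cell-killing and DMSO as no toxicity.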
ASM inhibitor: blocks human secretory acid sphingomyelinase | placental ASM, HMU-PC fluorogenic substrate, 60 min | P17405 | AID 504937 | Potency, µM (titrated, usually from 57.5 µM), without a hit: top-dose activity change, negative = inhibition, actives largely listed as inhibitors | 340,000 compounds, 0.006% hits; also: potency is read from the fitted curve at half-maximal effect
Target sequence (P17405 47-631 limits assumed): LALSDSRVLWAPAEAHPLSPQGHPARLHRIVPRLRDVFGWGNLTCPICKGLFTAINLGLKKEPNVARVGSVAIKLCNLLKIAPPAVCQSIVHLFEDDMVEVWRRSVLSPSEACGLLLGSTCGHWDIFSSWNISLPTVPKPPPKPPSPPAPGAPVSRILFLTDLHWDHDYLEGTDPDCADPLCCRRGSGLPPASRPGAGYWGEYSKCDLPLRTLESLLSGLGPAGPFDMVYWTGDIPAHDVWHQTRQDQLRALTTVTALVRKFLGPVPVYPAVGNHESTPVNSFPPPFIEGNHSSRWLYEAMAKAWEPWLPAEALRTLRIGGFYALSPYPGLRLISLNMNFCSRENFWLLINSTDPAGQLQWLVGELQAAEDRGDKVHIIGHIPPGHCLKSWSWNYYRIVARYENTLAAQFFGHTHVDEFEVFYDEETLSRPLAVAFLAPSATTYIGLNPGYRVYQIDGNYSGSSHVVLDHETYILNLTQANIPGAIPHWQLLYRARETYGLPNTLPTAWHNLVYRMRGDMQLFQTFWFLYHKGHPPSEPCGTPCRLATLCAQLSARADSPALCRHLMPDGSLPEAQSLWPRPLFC
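Fluorogenic HMU-PC substrate (9 uM final) is turned over by placental ASM in 60 min at 37 C after a 10 min compound preincubation. Reaction ended by alkaline stop (pH 10), with fluorescence read at 386/447 nm.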
IL-1B inflam inh: inflammasome signaling inhibition, IL-1 beta readout | AID 743279 | 360,000 compounds, 4.7% hits | THP-1 LPS/ATP IL-1B secretion, AlphaLISA, 16 h; active compounds read low | activity change, % at 57.5 µM; in the data active = activity change below about -50%; inconclusive = mostly about -30% to -49%; also: % is scaled to controls: 0 for no effect and ±100 for the full control effect
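THP-1 cells pretreated 1 hr with compounds (up to 57.5 uM final), then stimulated with LPS (250 ng/mL final) plus ATP (1.25 mM final); secreted IL-1B measured by AlphaLISA after 16 hr, decreased signal indicating inhibition.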
* = called active by the depositor. Compounds with a hit are over-represented: about 19% of the library has one in this group of screens. Unless noted, calls follow the shape of the dose curve; as a rule, active = well fitted curve in the direction sought with a large enough effect; inconclusive = small, poorly fitted or top-dose-only effect, or another doubt; inactive = no such curve, though single readings can be large; an effect the other way counts as inactive or inconclusive.

`COc1cc(CNC(=O)Nc2nc(C(N)Cc3ccc(Cl)cc3)cs2)cc(OC)c1OC` (stereo not drawn) gave TDP1 cell noCPT 18.4µM*, DT40 TDP1 CPT inconclusive, TGFb inhibitor inconclusive, HepG2 viability 17.8µM* and IL-1B inflam inh -74.1*.
For COc1ccc(C(=O)N[C@H](C(=O)OCc2nc3ccsc3c(=O)[nH]2)C(C)C)cc1 the results were TDP1 cell noCPT -1.7%, DT40 TDP1 CPT 8.4%, TGFb inhibitor 18.9%, HepG2 viability 22.5%, ASM inhibitor -0.2% and IL-1B inflam inh 23.6.
For C[C@@H]1CN([C@H](C)CO)C(=O)CCCn2nncc2CO[C@@H]1CN(C)S(=O)(=O)c1ccc(F)cc1 the results were TDP1 cell noCPT inconclusive, DT40 TDP1 CPT 11.9%, TGFb inhibitor 1.1%, HepG2 viability -37.4% and IL-1B inflam inh 12.0.
For CCOC(=O)N1CCN(C(=O)c2cc3ccc(OC)cc3[nH]2)CC1 the results were TDP1 cell noCPT -11.0%, DT40 TDP1 CPT -28.2%, TGFb inhibitor -10.4%, HepG2 viability -10.6%, ASM inhibitor 2.2% and IL-1B inflam inh -5.4.
Screening CCOC(=O)c1c(C)[nH]c(C(=O)OCC(=O)NCc2ccccc2)c1C returned TDP1 cell noCPT inconclusive, DT40 TDP1 CPT inconclusive, TGFb inhibitor -9.0%, HepG2 viability -32.1%, ASM inhibitor -1.4% and IL-1B inflam inh 3.1.
CSc1ccccc1OCc1cc(C(=O)N2CCN(c3ccccc3)CC2C)no1 (stereo not drawn) was read as TDP1 cell noCPT inconclusive, DT40 TDP1 CPT inconclusive, TGFb inhibitor inconclusive, HepG2 viability -10.2%, ASM inhibitor -3.4% and IL-1B inflam inh 11.3.
`CCc1ccccc1NC(=O)CCC(=O)N1CC(C)Oc2ccc(C)cc21` (stereo not drawn) gave TDP1 cell noCPT inconclusive, DT40 TDP1 CPT inconclusive, TGFb inhibitor 1.7% and HepG2 viability -17.1%.
O=C(COC(=O)CNC(=O)c1ccc(Cl)c([N+](=O)[O-])c1)NNC(=O)c1ccccc1F was read as TDP1 cell noCPT 11.8%, DT40 TDP1 CPT -4.8%, TGFb inhibitor 20.6%, HepG2 viability -1.6%, ASM inhibitor 0.8% and IL-1B inflam inh 2.8.
Screening O=C(OCC(=O)N1CCC(Cc2ccccc2)CC1)c1ccccc1NCCO returned TDP1 cell noCPT inconclusive, DT40 TDP1 CPT inconclusive, TGFb inhibitor 0.8%, HepG2 viability 1.5%, ASM inhibitor inactive and IL-1B inflam inh -4.8.
Screening Cc1cc(NC(=O)CCN2CCN(C/C=C/c3ccccc3)CC2)ccc1Br returned TDP1 cell noCPT inconclusive, DT40 TDP1 CPT inconclusive, TGFb inhibitor inconclusive, HepG2 viability -93.9%, ASM inhibitor -1.5% and IL-1B inflam inh -81.6*.
For O=C(NCc1ccc(Cl)cc1)c1ccc(CSc2nc3ccncc3[nH]2)cc1 the results were TDP1 cell noCPT inconclusive, DT40 TDP1 CPT inconclusive, TGFb inhibitor inconclusive, HepG2 viability -19.4%, ASM inhibitor -0.7% and IL-1B inflam inh -74.1*.
`c1ccc(CCNc2cc(-c3ccc4ccccc4c3)nc3ccnn23)nc1` gave TDP1 cell noCPT inconclusive, DT40 TDP1 CPT inconclusive, TGFb inhibitor 3.8%, HepG2 viability 1.6% and IL-1B inflam inh -24.3.
For O=C1CN(C(=O)CNCc2ccc(Cl)cc2)c2ccccc2N1 the results were TDP1 cell noCPT 38.2%, DT40 TDP1 CPT -11.6%, TGFb inhibitor -2.1%, HepG2 viability -6.2%, ASM inhibitor 0.0% and IL-1B inflam inh -2.5.
`O=C(CCS(=O)(=O)c1nc(-c2ccc3c(c2)OCO3)cc(C(F)(F)F)n1)Nc1ccccc1C(F)(F)F` gave TDP1 cell noCPT 23.1µM*, DT40 TDP1 CPT inconclusive, TGFb inhibitor inconclusive and HepG2 viability -19.8%.
